Consider 39 compounds from PubChem BioAssay (NCI).

About 83,000 compounds went through this panel and 20% of them were active in at least one assay; those are over-represented in the sample as a whole.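 In brief: 96-well plates, 48 h treatment, single concentration, percent growth endpoint.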 Active and inactive are the calls of the source. Rule for the calls: active = growth percent below 10; inactive = the rest.

For this test, the system named is IGROV1 ovarian. Put plainly: NCI-60 one-dose screen, 48 h (100 = growth as untreated, 0 = no growth, -100 = all killed). As to conditions: 10 µM unless noted.
Consider `CCN1C(=O)N(CC)C2C1NN=c1s/c(=C\c3cc4ccccc4[nH]3)c(=O)n12` (centres undefined), for which the growth is 12.1% (inactive). Next, `CCN(CC)CCCNCc1cc(-c2ccccc2)nc2cc(Cl)ccc12`: 28.9% (inactive); `CC[C@H](CC[C@@H](C)[C@H]1CC[C@H]2[C@@H]3CC[C@@H]4CC(=O)/C(=C\c5ccncc5)C[C@]4(C)[C@H]3CC[C@]12C)C(C)C`: 104% (inactive). For the compound `CCN(CC)c1ccc(/C=N\NC(=O)c2cccc(Nc3ccnc(C(F)(F)F)c3)c2)c(O)c1`, the growth is 79.9% (inactive). `Cc1cscc(C)c1=S`: the growth was 77% (inactive).

Regarding `COC(=O)/C=C1/SC(=Nc2cccc(Cl)c2)N(CCc2c[nH]c3ccc(O)cc23)C1=O`, the growth was 4.15% (active). With `O=C(CCCCCCCCC(=O)N/N=C\c1cc(Cl)ccc1O)N/N=C\c1cc(Cl)ccc1O` the figure was 30.2% (inactive); with `COc1ccc(/C=C/C(=O)c2cc3c(N)c(C(=O)Nc4ccc(OC)cc4)sc3nc2C)cc1`, 33% (inactive); with `CCCCCCOC(=O)CC1=C(C)/C(=C/c2[nH]c(-c3ccc[nH]3)cc2OC)N=C1C`, -8.74% (active).

Consider `Cc1ccc(O)c(NC(=O)c2ccc(CNc3ccnc(C(F)(F)F)c3)cc2)c1`, for which the growth is 51.4% (inactive). On to `O=C1/C(=C/c2ccc(Br)cc2)COc2ccc(O)c(O)c21`, for which the growth is -45.7% (active). Next, `O=C(/C=C/C12c3ccccc3C(c3ccccc31)C1C(=O)NC(=O)C12)c1ccc(F)cc1` (centres undefined): 13.2% (inactive); `Cc1ccc(C)c2c1C(O)(C#Cc1ccccc1)c1ccccc1C2(O)C#Cc1ccccc1` (centres undefined): -12.5% (active); `C(/C=C/c1ccccc1)=Nc1ccc(CCc2ccc(N=C/C=C/c3ccccc3)cc2)cc1`: 85.8% (inactive). Turning to `O=C(Cn1nnc2ccccc21)Nc1ccc(-c2nc3ccccc3s2)cc1`, the growth was 97.5% (inactive). With `CCCCCCCC/C=C\CCCCCCCCOc1ccc(CC(=O)NCC[N+](C)(C)C)cc1` the figure was 6.27% (active); with `COc1cc(/C=C2\CN(S(=O)(=O)c3ccc(C)cc3)C/C(=C\c3cc(CN4CCCCC4)c(O)c(OC)c3)C2=O)cc(CN2CCCCC2)c1O`, -67% (active); with `Cc1ncc(C(=O)Nc2ccc(CN3CCN(C)CC3)c(C(F)(F)F)c2)cc1C#Cc1cnc(N)c2ccncc12`, -42.5% (active). Next, `COc1cc(C2=NN(C(C)=O)C(c3ccc(N(C)C)cc3)C2)cc(OC)c1OC` (centres undefined): 76.7% (inactive); `COC1=CC(c2ccc[nH]2)=N/C1=C\c1[nH]c(C)c(CC(=O)OCc2ccccc2)c1C`: -3.67% (active); `CCOC(=O)CSc1nc2sc3c(c2c(=O)n1-c1ccc([N+](=O)[O-])cc1)CCCCC3`: 68.7% (inactive). With `CN(C)c1ccc(C(=NO)c2ccc(N(C)C)cc2)cc1` the figure was 51.9% (inactive); with `Cc1ccc(C(=O)c2ccc(CC(=O)N/N=C/c3ccc(O)cc3O)n2C)cc1`, 41.7% (inactive); with `N#C/C(=C\c1ccc(Br)cc1)c1cc2ccccc2[nH]1`, 91.4% (inactive). As for `COc1ccc(-c2cn(-c3ccc(Cl)cc3)c(SCC(=O)c3ccc([N+](=O)[O-])cc3)n2)cc1`, the growth is 83% (inactive). In the case of `COc1ccc(Cc2nnc(Nc3nc4ccccc4s3)s2)cc1`, the growth was 94% (inactive). As for `CCOC(=O)c1ccc2c(c1)c1c(C)c3ccncc3c(C)c1n2C`, the growth was -25.5% (active). In the case of `Cc1nc2sc(C(=O)Nc3cccc(Cl)c3)c(N)c2cc1C(O)c1ccccc1` (centres undefined), the growth is 28.7% (inactive). Consider `COc1ccc(C2CC(c3ccc(Nc4nc(Nc5ccc(F)cc5)nc(Nc5ccc(F)cc5)n4)cc3)=NN2C(C)=O)cc1` (centres undefined), for which the growth was 101% (inactive). Take `N#Cc1c(NC(=O)c2cccs2)[n+]([O-])c2ccc(Cl)cc2[n+]1[O-]`: the growth is -19.9% (active). With `CC(C)(C)c1cc(C=Nc2cccc(C(F)(F)F)c2)c(O)c(C(C)(C)C)c1` the figure was 105% (inactive); with `N=c1sc(Cc2cc(Cl)ccc2Cl)cn1CC(=O)c1ccccc1`, 35.6% (inactive); with `COc1ccc(Nc2ncc(C(N)=O)c(NCCCNC(=O)C3CCC3)n2)cc1`, 66.8% (inactive). With `Cc1nn(-c2ccccc2)c(/N=C/N(C)C)c1/C=C/C(=O)c1ccc(Cl)cc1` the figure was 81.2% (inactive). In the case of `COc1ccc2cc(-c3ccc(-c4ccc(C(=N)N)s4)s3)ccc2c1`, the growth was 63% (inactive). With `O=C1c2cccnc2C(=O)c2c1c(C(=O)OCCCN1CCCCC1)c1ccccn21` the figure was -5% (active).

With `O[C@@H](c1cc(C(F)(F)F)nc2c(C(F)(F)F)cccc12)[C@H]1CCCCN1`, the growth is 51.7% (inactive).

As to `Cc1[nH]c(/C=C/C(=O)c2ccc(C(F)(F)F)c(F)c2)c(C)c1C(=O)NCC(C)C`, the growth is 107% (inactive). Consider `CCCCCCCCn1ccc2cc(NC(=O)Cn3cc(CN4CCCCCC4)nn3)ccc21`, for which the growth was 52.2% (inactive).
